This note sets out measurements from PubChem BioAssay AID651785 (The Scripps Research Institute Molecular Screening Center, 2012).

In general, inhibition refers to the relative decrease from the control value, in per cent.

Out of some 2,400 compounds screened, about 950 (40%) were called active. The list is a sample of the results. Unmarked numbers belong to inactive results. Cut-off read from the data, not from the text of the source: active = inhibition above about 49%; inactive = the rest.

The target of this assay is Trace amine-associated receptor 1 (Homo sapiens) (UniProt Q96RJ0). The experiment in a line: TAAR1 receptor blockers, repeat testing – cell-based, fluorescence, confirmation (AID 651785).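 Note: CHO-Ga16 host cells challenged with agonist PEA near its EC80; 0% = agonist at EC80 plus vehicle and 100% = vehicle with no agonist.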 To be noted: TAAR1-expressing cells, fluorescence antagonist read-out; at 3 µM; active compounds read high.
Trace amine-associated receptor 1 (Homo sapiens), sequence (Q96RJ0 whole entry, looked up, the tested form may be a part): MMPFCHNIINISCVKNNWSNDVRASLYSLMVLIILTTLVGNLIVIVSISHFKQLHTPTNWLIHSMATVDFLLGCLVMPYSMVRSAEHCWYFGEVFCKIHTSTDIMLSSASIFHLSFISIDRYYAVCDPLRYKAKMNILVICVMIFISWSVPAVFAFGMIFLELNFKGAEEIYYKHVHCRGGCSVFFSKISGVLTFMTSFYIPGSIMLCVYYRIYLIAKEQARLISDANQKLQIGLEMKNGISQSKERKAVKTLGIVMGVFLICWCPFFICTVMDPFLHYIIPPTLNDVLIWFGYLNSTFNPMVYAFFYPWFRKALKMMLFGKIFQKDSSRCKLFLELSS
In the case of `COc1ccc(S(=O)(=O)N2CCCC(C(=O)Nc3ccc(NC(=O)c4ccccn4)cc3)C2)cc1` (stereo not drawn), the inhibition was 56.2% (active). As for `COc1ccc(S(=O)(=O)N(CC(=O)NCc2ccco2)c2ccc(F)cc2)cc1`, the figure is 39.1%.

As for `Cc1ccc(NC(=O)c2ccc(CSc3ncnc4nc[nH]c34)cc2)c(C)c1`, the inhibition was 25.9%. The value for `O=c1[nH]c(CSc2ncc(-c3ccc(F)cc3)n2Cc2ccco2)nc2ccccc12` was 54% (active); that for `CCc1ccc2c(c1)NC(=O)C2(C)Cc1ccc(OC(F)(F)F)cc1` (stereo not drawn) was 44.5%; that for `O=C(Nc1ccccc1-c1nnn(CC(=O)N2CCN(c3ccccc3)CC2)n1)c1cccs1` was 52.1% (active).

Turning to `C[C@H](O)[C@@H]1C(=O)N2CCc3c([nH]c4c(-c5ccc6c(c5)OCO6)cccc34)[C@@H]2C[C@@H]1N(C)C(=O)c1ccco1`, the inhibition was 37.4%.

As to `C/C(=N\Nc1ncc(Cl)cc1Cl)c1ccc(S(=O)(=O)NCc2ccco2)cc1`, the inhibition was 33%. Turning to `O=C(NCCN1CCOCC1)c1ccc(/C=C2\Sc3ccccc3N(Cc3ccc(F)cc3)C2=O)cc1`, the inhibition was 52.2% (active).

As for `COc1cc(SC#N)ccc1N=Cc1c(C)[nH]n(-c2ccc(C)cc2)c1=O`, the inhibition is 67.6% (active). In the case of `O=C(NCCN1C(=O)S/C(=C\c2cccnc2)C1=O)c1ccc(S(=O)(=O)N2CCCC2)cc1`, the inhibition was 29.7%.

With `C=CCC[C@@H](Cc1ccc(F)cc1)C(=O)O[C@H](CNC(=O)[C@H](CC=C)CC(=O)N(CCO)Cc1ccccc1)c1ccccc1`, the inhibition was 57.8% (active). For `CCNS(=O)(=O)c1ccc(CCC(=O)N2CCN(c3cc(Cl)ccc3C)CC2)cc1`, the inhibition was 50.4% (active). As for `COc1ccc(-c2cc(C(=O)N(C)Cc3ccccc3)c3ccccc3n2)cc1`, the figure is 44.3%. Regarding `CC(=O)c1ccccc1OCc1ccc(C(=O)c2ccccc2)cc1`, the inhibition is 56.3% (active). Take `Cc1ccc2cccc(OCCCOc3ccccc3CO)c2n1`: the inhibition is 26.4%. As to `COc1ccc(CCNC(=O)C(=O)NCC2OCCN2S(=O)(=O)c2ccc(OC)c(C)c2)cc1` (stereo not drawn), the inhibition is 26.8%.

In the case of `Cc1cccc(NC(=O)c2nc[nH]c2C(=O)NCC(=O)OCc2ccccc2)c1`, the inhibition was 46%. Take `CC(C)N(Cc1ccccc1)C(=O)COC(=O)c1ccccc1SCC(=O)N1CCCC1`: the inhibition was 52.8% (active). The value for `CSC(=S)N/N=C/c1c[nH]c2ccccc12` was 65.5% (active); that for `COc1ccc(C(=O)Oc2ccc(-c3nnco3)cc2)cc1S(=O)(=O)N1CCOCC1` was 47.2%. Take `Cc1ccc(SCc2c(C(=O)N/N=C/c3cccnc3)nnn2-c2nonc2N)cc1`: the inhibition was 59.3% (active). As for `COC(=O)C1=C(C)N(Cc2ccc(F)cc2)C(=S)NC1c1cccc(Cl)c1` (stereo not drawn), the figure is 36.5%; as for `Cc1ccccc1NC(=O)Cc1nc(COC(=O)C(C)(C)Oc2ccc(Cl)cc2)cs1`, 58.9% (active); as for `COc1ccc(C2=NOC(Cn3nc(C(=O)NCc4ccc5c(c4)OCO5)cc3-c3ccccc3)C2)cc1` (stereo not drawn), 48.2%. As for `C=CCc1cc(S(=O)(=O)c2ccc(O)c(CC=C)c2)ccc1O`, the figure is 26.4%. The value for `COc1ccc(OC)c2[nH]c(=O)c(CCNC(=O)C(=O)c3c[nH]c4ccccc34)cc12` was 49.5% (active). `CC(=O)N1CCN(C(=O)c2cc(-c3ccc(Cl)s3)nc3ccccc23)CC1`: the inhibition is 38.7%. Regarding `O=C(CCc1ccccc1)Nc1cccc(-c2nnc(-c3ccco3)o2)c1`, the inhibition is 49.1% (active). The value for `Cc1cc(C(C)(C)C)oc1C(=O)N(CC(=O)NC1CCCC1)Cc1ccc(Cl)cc1` was 43.7%; that for `CCOc1cc(/C=N/NC(=O)c2cc(-c3ccccc3)nc3ccccc23)ccc1O` was 44.9%. The value for `Nc1nonc1-n1nnc(C(=O)N/N=C/c2c[nH]c3ccccc23)c1-c1ccccc1` was 33.6%; that for `CCN=C1SC(CC(=O)Nc2ccc(C)cc2)C(=O)N1CC` (stereo not drawn) was 59.2% (active). In the case of `O=C(O)c1ccc(NC(=O)c2cn(-c3ccccc3)nc2-c2ccc(Cl)cc2)cc1`, the inhibition was 46.9%. For the molecule `CNC(=O)c1ccsc1NC(=O)c1ccc(S(=O)(=O)N2CCc3ccccc32)cc1`, the inhibition was 43.2%. The value for `Clc1ccc(Nc2ncnc3c2nnn3Cc2ccccc2)cc1` was 31%. On to `COc1ccc(NC(=O)c2cc(-c3ccc(C)o3)nc3ccccc23)cc1`, for which the inhibition is 41.2%. The value for `COc1ccc(CCNC(=O)c2ccc(CS(=O)(=O)c3ccc(Br)cc3)o2)cc1OC` was 52.1% (active); that for `COc1ccc(-c2cc(C(=O)N(C)CC(=O)Nc3ccccc3Cl)c3ccccc3n2)cc1OC` was 52.2% (active). As for `COc1ccc(-c2nn(-c3ccccc3)cc2C(=O)Nc2nccs2)cc1OC`, the figure is 46.5%; as for `COc1ccc2[nH]c(=O)c(CN(Cc3cccnc3)S(=O)(=O)c3ccccc3F)cc2c1`, 55% (active); as for `C[C@@H]1CN([C@@H](C)CO)S(=O)(=O)c2ccc(C#Cc3cccc(F)c3)cc2O[C@H]1CN(C)S(=O)(=O)c1cn(C)cn1`, 53% (active). As for `COc1ccc(CC(=O)Nc2c(C(N)=O)oc3ccccc23)cc1`, the figure is 28.8%.

In the case of `O=C(CN1CCCSc2ccccc21)N1CCN(S(=O)(=O)c2cccc(F)c2)CC1`, the inhibition was 34.9%.

On to `COc1ccc(-c2cc(C(=O)N(C)Cc3ccc(OC)c(OC)c3OC)c3ccccc3n2)cc1OC`, for which the inhibition is 56.9% (active). Turning to `CCOc1ccc(N2CC(C(=O)N/N=C/c3sccc3C)CC2=O)cc1` (stereo not drawn), the inhibition was 9.4%. With `Cn1c(C(=O)NCCc2ccsc2)cc2c(=O)n(C)c3ccccc3c21`, the inhibition was 38.8%. As for `Cc1cc(Br)ccc1NC(=O)c1cnc(N2CCN(c3ccccn3)CC2)c2ccccc12`, the figure is 55.2% (active); as for `O=C(COC(=O)CCCSc1nc2ccccc2[nH]1)Nc1ccc(Oc2ccccc2)cc1`, 50.7% (active); as for `C[C@H](NC(=O)c1nc[nH]c1C(=O)NCC(=O)OC(C)(C)C)C(=O)OCc1ccccc1`, 46.1%.

For `Oc1ccc(/C=N/Nc2nc(-c3ccccc3F)nc3ccccc23)c(O)c1`, the inhibition was 55.8% (active). As for `Cc1ccccc1OCC(=O)Nc1ccc(N2CCN(C(=O)C(C)C)CC2)c(Cl)c1`, the figure is 55.3% (active). Consider `CCCCNc1c(-c2cccc(Sc3ccc(OC)cc3)c2)nc2ccccn12`, for which the inhibition was 61.9% (active). For `COc1ccc(N(CC(=O)N/N=C/c2cccs2)S(=O)(=O)c2ccc(OC)c(OC)c2)cc1`, the inhibition is 42.2%.

As to `COc1ccc(CN(C)C(=O)c2cc(-c3ccc(C)cc3C)nc3ccccc23)c(OC)c1OC`, the inhibition was 53.7% (active). As to `N#Cc1cccc(NC(=O)COC(=O)c2ccccc2C(=O)c2ccc(Cl)c([N+](=O)[O-])c2)c1`, the inhibition was 52.5% (active). For the molecule `COc1cc(OC)cc(C(=O)OCC(=O)Nc2sccc2C(N)=O)c1`, the inhibition is 48.2%. Consider `CC(=O)OCCN(CCCn1c(-c2ccncc2)nc2ccccc21)c1nc(-c2ccc(C)cc2)cs1`, for which the inhibition was 36.5%.

As to `COC(=O)c1sccc1NC(=O)c1cc(OC)c(OC)c(OC)c1`, the inhibition was 37.3%. The value for `Cn1c2ccccc2c(=O)c2c(=O)n(Cc3ccco3)c(COc3ccccc3)nc21` was 51% (active). `OC(c1ccccc1)(c1ccccc1)C1CCN(CCCOc2ccc(-c3ccsc3)cc2)CC1`: the inhibition is 43.2%.

In the case of `COC(=O)Cc1nnn2c1[C@H](C)[C@H](c1ccccc1[N+](=O)[O-])OCC2`, the inhibition is 30.1%.

`COC(=O)Cc1nnn2c1[C@H](C)[C@H](c1ccccc1Br)OCC2`: the inhibition was 65.9% (active). The value for `COc1ccc(C(=O)Nc2ccccc2C(=O)N/N=C/c2ccc(O)c(OC)c2)cc1` was 45.9%. Take `CSCCC(NC(=O)COc1ccccc1)C(=O)OCCOc1ccc(Br)cc1` (stereo not drawn): the inhibition was 17.8%. As for `C=CCC[C@H](Cc1ccc(F)cc1)C(=O)OC[C@H](C)NC(=O)[C@H](CC=C)CC(=O)N(CCO)Cc1ccccc1`, the figure is 54% (active). The value for `O=C(NCC1CCCO1)c1cc2c([nH]c3ccccc32)c(-c2ccc(F)cc2)n1` (stereo not drawn) was 46%; that for `CC(=O)Nc1ccc(NC(=O)COC(=O)C2CCC(C(C)(C)C)CC2)cc1` (stereo not drawn) was 52.9% (active); that for `CCOC(=O)C1C(c2ccc(OC)c(OC)c2)c2c([nH][nH]c2=O)CC1(C)O` (stereo not drawn) was 38.7%. As for `CCOC(=O)C1=C(NC(=S)NC(=O)c2ccccc2)c2ccccc2CC1(C)C`, the figure is 42.7%; as for `COc1ccc(/C=C/C(=O)Nc2ccc(C34CC5CC(CC(O)(C5)C3)C4)cc2)cc1OC`, 57.9% (active). With `NNC(=O)CNC(c1ccccc1)c1cc(Cl)ccc1NC(=O)c1ccccc1` (stereo not drawn), the inhibition was 34.3%. On to `CC/C(=N/Nc1ccccc1)c1cnnc(SC)n1`, for which the inhibition was 1.16%. The value for `Cc1onc(-c2c(F)cccc2Cl)c1C(=O)Nc1cccc(S(=O)(=O)N2CCCCC2)c1` was 46%; that for `O=C(N/N=C/c1ccc(OC(=O)c2ccccc2Cl)cc1)c1ccc(O)cc1` was 57% (active). As for `C=CCn1c(SCc2cccc(F)c2)nc2cc(C(=O)N3CCC(C(N)=O)CC3)ccc2c1=O`, the inhibition was 43.9%. As for `O=S1(=O)c2c(cccc2N2CCCCC2)O[C@H](COCc2ccccc2)CN1C1CC1`, the figure is 32.1%; as for `CSCCC(NC(=O)COc1ccccc1)C(=O)OCC(=O)c1cc2ccccc2o1` (stereo not drawn), 33.3%. As to `Cc1cccc(C)c1NC(=O)CNC(=O)C1CCCC1`, the inhibition was 2.87%. As for `CC(C)Oc1cc(F)ccc1-c1cc(C(=O)Nc2ccc(F)cc2)[nH]n1`, the figure is 46.1%; as for `CC(C)(C)OC(=O)NCCCCCNC(=O)c1nc[nH]c1C(=O)NCc1ccccc1`, 37.2%. The value for `O=C(Oc1ccc(-c2nnco2)cc1)c1ccc(F)c(S(=O)(=O)N2CCOCC2)c1` was 61.4% (active); that for `CN(c1ccccc1)S(=O)(=O)c1cc(C(=O)Nc2nc3ccccc3[nH]2)ccc1Cl` was 50.8% (active).
